The whole screen tested about 310,000 compounds, of which about 2,200 (0.71%) showed an effect of 50% or more. The effect is printed as a negative number. What follows is part of a selection rich in strong results, with near analogues and random picks from the rest.
The molecules below were run against human ether-à-go-go-related gene (hERG) potassium channel (human, UniProt Q12809) (assay: primary screen, population patch clamp on CHO cells stably expressing hERG; higher = less effect of the substance).
Sequence of human ether-à-go-go-related gene (hERG) potassium channel (Q12809 whole entry, looked up): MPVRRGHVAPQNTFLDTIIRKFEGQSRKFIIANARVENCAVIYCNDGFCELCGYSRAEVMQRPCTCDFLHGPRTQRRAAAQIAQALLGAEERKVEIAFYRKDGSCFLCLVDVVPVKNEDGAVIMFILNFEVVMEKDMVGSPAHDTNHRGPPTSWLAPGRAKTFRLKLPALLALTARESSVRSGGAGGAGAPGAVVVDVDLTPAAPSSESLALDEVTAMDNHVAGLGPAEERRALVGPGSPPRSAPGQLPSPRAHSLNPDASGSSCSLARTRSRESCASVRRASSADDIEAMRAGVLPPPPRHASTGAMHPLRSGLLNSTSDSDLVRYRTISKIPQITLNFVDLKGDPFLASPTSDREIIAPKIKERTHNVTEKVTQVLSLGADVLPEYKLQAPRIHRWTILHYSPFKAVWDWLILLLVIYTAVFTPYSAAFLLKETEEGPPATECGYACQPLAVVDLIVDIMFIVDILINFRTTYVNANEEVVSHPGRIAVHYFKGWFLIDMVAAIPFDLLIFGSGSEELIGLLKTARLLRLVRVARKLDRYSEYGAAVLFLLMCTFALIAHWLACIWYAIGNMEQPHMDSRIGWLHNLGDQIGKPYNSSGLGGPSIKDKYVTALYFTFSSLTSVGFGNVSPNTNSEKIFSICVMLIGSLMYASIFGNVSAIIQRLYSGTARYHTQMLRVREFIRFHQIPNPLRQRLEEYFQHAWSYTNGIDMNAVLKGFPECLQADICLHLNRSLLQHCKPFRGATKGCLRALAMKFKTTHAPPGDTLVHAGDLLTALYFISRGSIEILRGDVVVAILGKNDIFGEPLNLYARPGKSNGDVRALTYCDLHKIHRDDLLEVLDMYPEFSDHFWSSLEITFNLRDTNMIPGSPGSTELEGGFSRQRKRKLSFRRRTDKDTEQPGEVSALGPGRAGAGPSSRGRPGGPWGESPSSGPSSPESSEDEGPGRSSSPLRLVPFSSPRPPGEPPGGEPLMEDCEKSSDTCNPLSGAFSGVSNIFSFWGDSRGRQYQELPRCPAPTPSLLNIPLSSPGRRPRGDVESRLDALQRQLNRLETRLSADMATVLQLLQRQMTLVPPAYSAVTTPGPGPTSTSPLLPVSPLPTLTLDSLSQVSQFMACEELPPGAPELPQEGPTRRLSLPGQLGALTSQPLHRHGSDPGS

Structure (SMILES) | hERG current change (%, negative = inhibition) at 1uM [%]
O=C(NCc1cccnc1)Nc1ccc(Cl)cc1 | -18.3
Cc1c(CN(C)C)c2c(n1Cc1ccccc1)C(=O)c1ccccc1-2.Cl | -79
Cc1ccc2oc(=O)cc(CN3CCN(Cc4ccccc4)CC3)c2c1 | -18.6
O=C(CN1CCCCC1)NCC(=O)Nc1ccc(Br)cc1C(=O)c1ccccc1 | -77.2
CCOC(=O)C1(CCOc2ccccc2)CCN(C(=O)CCSC)CC1 | -11.3
CCOC(=O)c1ccc(CSc2nnc(N)s2)cc1 | 5.39
O=C(CCN1CCOCC1)Nc1ccc(Br)cc1C(=O)c1ccccc1 | -0.737
COc1cc(O)c(C(CC(=O)N2CCCC(C)C2)c2ccc3c(c2)OCO3)c(OC)c1 (stereo not shown) | 14.5
O=C(CN1CCN(c2ccc(O)cc2)CC1)Nc1ccc(SC(F)F)cc1 | -78.4
COc1ccc(C2CC(=O)C(C=NCCN3CCN(C(C)=O)CC3)=C(O)C2)cc1 (stereo not shown) | 0.835
CCN(CC)S(=O)(=O)c1cccc(C(=O)Nc2ccc(C#N)cc2)c1 | -74
CCCN1CCC(=O)N([C@H](CSc2ccccc2)CC(C)C)CC1 | -31.8
CCOc1ccccc1OCC(=O)O | 12.1
CCOC(=O)C1(CCCc2ccccc2)CCN(C(=O)CSC)CC1 | 3.88
CCCc1cc(=O)[nH]c(SCC(=O)NC)n1 | -0.511
COc1ccc(CN2CCCC(CNC(=O)c3ccc(F)cc3)C2)c(F)c1 (stereo not shown) | -50.4
COC(=O)C1=CN(Cc2ccccc2)C=C(C(=O)OC)C1c1ccc(O)c(OC)c1 | 17.4
Cc1nc2ccccn2c(=O)c1CCN1CCC(C(=O)c2ccc(F)cc2)CC1 | -66.2
c1ccc(-c2nnc3sc(-c4cc5ccccc5o4)nn23)cc1 | 14.4
Cl.Oc1ccc(CCNc2c3ccccc3nc3ccccc23)cc1O | -3.93
Cc1nc2ccccc2c(=O)n1NC(=O)/C=C/c1ccc(Br)cc1 | 2.25
CC1NC(=O)N(C)C2NC(=O)N(C)C(c3ccccc3)C12 (stereo not shown) | 11.1
O=C(CCCc1ccccc1)Nc1ccnn1C1CCN(Cc2ccccc2)CC1 | -18.8

Structure (SMILES) | hERG current change (%, negative = inhibition) at 1uM [%]
O=C1C2CCCN2C(=O)N1CCN1CCN(c2ccccc2)CC1 (stereo not shown) | -10.6
COc1ccc(O)c(/C=N/NC(=O)CN2CCS(=O)(=O)CC2)c1 | 15.5
O=C1NC(=O)C(CCc2ccncc2)(CCc2ccncc2)C(=O)N1Cc1ccc(F)cc1 | -78.2
COc1cccc(-n2c(SCC(=O)NC(C)(C)C)nnc2-c2ccoc2C)c1 | -3.46
CCCn1c2ccc(C)cc2c2nnc(SCCN3CCOCC3)nc21 | 19
O=C(c1cccc(S(=O)(=O)NCc2ccccc2)c1)N1CCCCC1 | 9.32
N=c1c2c(-c3ccccc3)c(-c3ccccc3)n(Cc3ccco3)c2ncn1CCCO | -34.5
CC1CCN(S(=O)(=O)c2ccc3c(c2)c(=O)c(C(=O)NC2CCCC2)cn3C)CC1 | 9.59
CCOC(=O)c1c(CN(CC)CC)oc2ccc(OC)cc12 | -25.8
CON(c1nc(Cl)nc(N(C)C)n1)S(=O)(=O)c1ccccc1Cl | 6.38
O=C(Nc1cccc(F)c1)Nc1ccccn1 | 16
O=C(CN1CCN(c2ccccc2O)CC1)Nc1ccc([N+](=O)[O-])cc1Br | 7.54
COc1ccc(C[C@H]2CN3C(=NC[C@@H]3C(C)C)N2CCNC(=O)CCC2CCCCC2)cc1 | -86
CCNC(=O)Nc1nc2ccccc2s1 | 8.72
COC(=O)c1[nH]c2ccccc2c1NC(=O)C(C)N1CC(C)OC(C)C1 (stereo not shown) | 10.2
CN(C)CCCOC(=O)c1ccc(Cl)cc1Cl.Cl | -7.49
O=C(NCCCN1CCCC1=O)c1ccc(Cl)c(S(=O)(=O)N2CCCCC2)c1 | 9.57
O=[N+]([O-])c1ccc(C(O)CN2CCN(c3ccccc3)CC2)cc1 (stereo not shown) | -2.31
COCCn1c(SCC(=O)c2c(N)n(C3CC3)c(=O)[nH]c2=O)nnc1-c1ccc(Cl)cc1 | 13.5
CCOc1ccc(N2CC(C(=O)Nc3ccc(S(=O)(=O)N4CCCC4)cc3)CC2=O)cc1 (stereo not shown) | 6.22
CC(=O)N1CCN(Cc2nc3cc(NC(=O)Nc4ccccc4)ccc3n2C)CC1 | 15.5
CC1=CC(=O)C=C(C)C1=NOc1ccc([N+](=O)[O-])cc1 | -11.7
COc1ccc(O)c(CN2CCN(CCCc3ccccc3)C(CCO)C2)c1 (stereo not shown) | -21.7

Structure (SMILES) | hERG current change (%, negative = inhibition) at 1uM [%]
Cc1ccc(-n2c(C)nnc2SCC(=O)N2CCc3ccccc3C2)cc1 | -19.6
CC(C)CN1CCC(=O)N([C@H](CSc2ccc(Br)cc2)c2ccccc2)CC1 | -21.5
CCN(CC)CCN(C(=O)C1=COCCO1)c1nc2cc3c(cc2s1)OCO3.Cl | -63.3
O=C(Nc1ccnn1C1CCN(CCCC2CCCC2)CC1)c1ccccc1 | -60.9
COc1ccc(CCn2c(=N)c(C(=O)NCC3CCCO3)cc3c(=O)n4ccccc4nc32)cc1 (stereo not shown) | -84.4
COc1ccc2c(c1)[nH]c1c(=O)n(CCN3CCCC3)cnc12 | -17.4
COc1ccc(C(=O)N/C(=C\c2ccccc2)C(=O)N2CCOCC2)cc1 | 9.79
CCOC(=O)C1CCCN(Cc2nc(N)nc(Nc3ccc(Cl)cc3)n2)C1 (stereo not shown) | -71.6
O=C(CN1C(=O)CSc2ccccc21)N1CCc2ccccc21 | 9.93
CCOc1cc(/C=C2/C(=N)N3C(=NC2=O)SN=C3S(C)(=O)=O)ccc1OS(=O)(=O)c1ccccc1 | 17.3
CS(=O)(=O)c1ccc(Cl)c(NC(=O)c2cc(S(=O)(=O)N3CCOCC3)ccc2N2CCCC2)c1 | -60.2
COc1ccc(OCc2n(CC(=O)OC3CC(C)CCC3C(C)C)c3ccccc3[n+]2C)cc1.[Cl-] (stereo not shown) | -45.5
O=c1c2cc(NC(=S)NCCCN3CCC(Cc4ccccc4)CC3)ccc2nc2n1CCCCC2 | -57.1
c1ccc(-c2nn3nnnc3c3ccccc23)cc1 | -82.9
COc1ccc(NC(=S)N(CCCN2CCCC(C)C2)Cc2cccs2)cc1 (stereo not shown) | -62.4
O=C(c1ccc([N+](=O)[O-])cc1)N1CCN(c2ncc(Br)cn2)CC1 | -11.3
Cn1c(=O)n(C)c2cc(S(=O)(=O)NCC(=O)O)ccc21 | 4.84
O=C(Cn1nc(C(F)(F)F)cc1C1CC1)Nc1ccccc1F | 16.1
N=c1c(S(=O)(=O)c2ccccc2)cc2c(=O)n3ccccc3nc2n1Cc1cccnc1 | 6.5
CN1CCN(C(=O)/C(=C/c2ccccc2)c2ccccc2)CC1 | -33.2
O=[N+]([O-])c1ccccc1S(=O)(=O)N1CCN(C2CCN(Cc3ccccc3)CC2)CC1 | -18.2
COc1ccc(OCCC(=O)c2ccc(OC)cc2)cc1 | 4.68
Cc1ccc(-c2oc3ncnc(N)c3c2-c2ccc(C)cc2)cc1 | -3.25

Structure (SMILES) | hERG current change (%, negative = inhibition) at 1uM [%]
COc1ccccc1/C=C/C=N/NC(=O)c1cccs1 | 16.1
COc1cc(NC(=O)C/C(C)=N/NC(=O)C(=O)NC2CCCCC2)c(OC)cc1Cl | -66.8
COc1ccc(Cl)cc1NC(=O)C(C)N1CCN(C/C=C/c2ccccc2)CC1.O=C(O)C(=O)O (stereo not shown) | -14.3
Cn1nc(C(F)(F)F)cc1Oc1ncc(C(F)(F)F)cc1Cl | 12.5
Cc1ccc(S(=O)(=O)N2CCCCC2)cc1NC(=O)COC(=O)Cc1c(F)cccc1Cl | 14.5
CCCn1nc2ccccc2c1P(=O)(N1CCOCC1)N1CCOCC1 | -0.888
Clc1ccc2c(N3CCNCC3)ccnc2c1 | -15.4
COc1cc(C(CCN2CCCC2)c2c(OC)cc(OC)c3c(-c4ccccc4)cc(=O)oc23)cc(OC)c1OC (stereo not shown) | -10.9
CN(C(=O)c1ccc2c(c1)OCO2)C1CCCCC1 | 6.85
O=C1OC(Nc2ccc(Cl)cn2)c2ccccc21 (stereo not shown) | 2.2
O=C(N/N=C/c1ccc2c(c1)OCO2)c1ccc(COCC(F)(F)C(F)F)cc1 | 9.11
N=c1c2c(ncn1Cc1ccco1)Oc1c(ccc3ccccc13)C2c1ccccc1 (stereo not shown) | 1.59
Cc1ccc(C(=O)N[C@@H](C)CN2C3=NC[C@H](C(C)C)N3C[C@H]2Cc2ccc(O)cc2)cc1Br | -34.3
CCC(NS(=O)(=O)c1cccs1)c1ccc(C)cc1 (stereo not shown) | 8.69
CC1CCC(C(C)C)C(OC(=O)Cn2c(-c3ccc(Cl)cc3)[n+](C)c3ccccc32)C1.[Cl-] (stereo not shown) | -58
Cc1ccc(C(=O)NC(=S)N(C)C2CCCCC2)cc1 | 6.79
NC(=O)CSc1nc2ccccc2c(=O)n1Cc1ccco1 | -15.1
CCC(NC(=O)OCc1ccccc1)C(=O)Oc1ccc2ccc(=O)oc2c1 (stereo not shown) | 18.8
CCOC(=O)/C(C#N)=C1/C=CN(c2ccccc2)C=N1 | 7.43
CCCN(CCC)CCCNC(=O)c1cn(-c2ccc(OC)cc2)c(=O)c2ccccc12 | 1.46
CN1CCN(Cc2ccccc2Sc2ccccc2)CC1.O=C(O)/C=C\C(=O)O | -68.1
CC(C)N1C(=O)S/C(=C/c2ccc3c(c2)n(C)c(=O)n3C)C1=O | -5.59
